Compound activity as filed in PubChem BioAssay.
Sampled rows, rich in hits. Any-hit rate of the full collection: about 1.3%.
NCOA2 inhibitor: inhibits human steroid receptor coactivator 2; hit rate 0.17% among 370,000; HEK293 GAL4-SRC2 luciferase reporter, luminescence; inhibition, % at 9 µM; AID 651957;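 active = inhibition above the mean inhibition of all tested compounds plus 3 SD, set per campaign, cut at about 52% in these data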
COUP-TFII inh: blocks human COUP-TFII nuclear receptor; HEK293T NGFI-A luciferase reporter, luminescence; inhibition, % at 8.6 µM; hit rate 0.7% among 370,000; AID 686940;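 active = inhibition above a per-plate cutoff, mean inhibition of test wells between control levels plus 3 SD, cut at about 38% in these data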;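 note: cells cotransfected with COUP-TFII expression vector driving the NGFI-A reporter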
NCOA1 inh: human NCOA1 inhibition | AID 588354 | inhibition, % at 3.6 µM | hit rate 0.12% among 360,000 | HEK293 GAL4-SRC1 luciferase reporter, luminescence;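 active = inhibition above the campaign mean plus 3 SD, with each screening campaign given its own cutoff, cut at about 60% in these data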
NCOA3 inh: human NCOA3 inhibition; hit rate 0.17% among 360,000; HEK293 GAL4-SRC3 luciferase reporter, luminescence; Q9Y6Q9; inhibition, % at 3.6 µM;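 active = inhibition above a per-campaign cutoff, the mean of all compounds plus 3 SD, cut at about 60% in these data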;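 note: higher means less SRC3-driven luciferase light from the GAL4 reporter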
LRH-1 inv ag: suppresses constitutive activity of human LRH-1 | O00482 | HEK293T StAR-luciferase reporter, LRH-1 transfected, 24 h | inhibition, % at 3.6 µM | hit rate 0.13% among 360,000;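 active = inhibition above the mean inhibition of all tested compounds plus 3 SD, cut at about 73% in these data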
Gli-Sufu antag: antagonists of Gli-Sufu signaling; Sufu-KO-LIGHT fibroblasts, Gli luciferase reporter luminescence; inhibition, % at 5 µM; hit rate 0.74% among 340,000; AID 588413;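 active = inhibition above about 55%, limit read from the data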
Gli-Sufu confirm: confirmation of Gli-SUFU pathway antagonists | hit rate 40% among 2,500 | inhibition, % at 5 µM | Sufu-KO-LIGHT cells, Gli luciferase reporter, luminescence | shares compounds with Gli-Sufu antag;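 active = mean inhibition at 5 µM reaching about 45%, limit read from the data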
Gli cytotox: cytotoxicity counter-screen for Gli-SUFU antagonists; AID 651994; shares compounds with Gli-Sufu antag; hit rate 32% among 2,500; Sufu-KO-LIGHT cells cytotoxicity, ATP luminescence; cytotoxicity, % at 5 µM;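 active = mean cytotoxicity at 5 µM above about 25%, limit read from the data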;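 note: cells exposed to compound overnight for roughly 16 to 18 hours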
Wnt3a cs: counter-screen for Gli-SUFU antagonists: Wnt3a reporter inhibition | hit rate 20% among 2,500 | inhibition, % at 6.25 µM | shares compounds with Gli-Sufu antag | Wnt-LIGHT cells, Wnt3a-driven luciferase reporter, luminescence;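 active = mean inhibition above about 25%, limit read from the data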
VP16 Luc counter: VP16 inhibition counter-screen for COUP-TFII | shares compounds with COUP-TFII inh | HEK293 Gal4-VP16 luciferase reporter, luminescence | inhibition, % at 8.5 µM | hit rate 25% among 2,500 | AID 687007; in the data active = inhibition above about 13%
COUP-TFII conf: COUP-TFII (NR2F2) inhibition, confirmation assay. AID 687008. inhibition, % at 8.5 µM. hit rate 45% among 2,500. HEK293 NGFI-A luciferase reporter, luminescence. shares compounds with COUP-TFII inh;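 active = mean inhibition over three repeats above a set limit taken from the earlier primary screen, cut at about 38% in these data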
A number is an active result; – = inactive; · = no result given.

SMILES	NCOA2 inhibitor	COUP-TFII inh	NCOA1 inh	NCOA3 inh	LRH-1 inv ag	Gli-Sufu antag	Gli-Sufu confirm	Gli cytotox	Wnt3a cs	VP16 Luc counter	COUP-TFII conf
CCOC(=O)CC1CCCCN1C(=O)c1cc(COc2cccc3cnccc23)on1 (stereo not drawn)	–	71	–	–	–	74	62	–	–	16	78
Cc1ccc(-c2noc(C3CCCN(C(=O)c4ccc(C(C)(C)C)cc4)C3)n2)o1 (stereo not drawn)	–	–	–	–	–	–	–	–	–	·	·
CCc1ccccc1NC(=O)c1cc(C)nn1-c1ccccc1	–	–	·	·	·	·	·	·	·	·	·
COc1ccccc1CCn1cnc(-c2ccc(OC)c(OC)c2)c1CC(C)C	–	–	·	·	·	·	·	·	·	·	·
Cc1ccc(Nc2nc(-c3c(C)nc4ncccn34)cs2)cc1	–	–	–	–	–	57.0	64.1	62.1	–	·	·
CC(C)OP(=O)(Nc1cccc2ccccc12)OC(C)C	–	–	–	–	–	–	·	·	·	·	·
Cc1ccc(CN2CCc3c(OCc4ccc(F)cc4)cccc3C2=O)cc1	–	–	–	–	–	–	·	·	·	·	·
Cc1cc(C)c(CN2CCN(C(=O)Cn3cnc4c(NCc5ccccc5)ncnc43)CC2)c(C)c1	–	80.2	–	–	–	59.9	66.8	41.6	39.2	–	70.1
COc1ccc(/C=C2\SC(=S)N(CCCC(=O)N3CCCCC3CCO)C2=O)cc1 (stereo not drawn)	77	54	–	–	–	66	–	–	–	42	–
Clc1ccc(C[n+]2cc(-c3ccccc3)n3c2CCCCC3)c(Cl)c1	–	42	–	–	–	86	87	44	–	–	–
CCCOc1ccc(Br)cc1CSC(=N)N	–	54.2	–	–	–	60.8	56.3	27.3	–	15.4	49.3
Cc1ccc(OCc2nnc(SCC(=O)Nc3cccc4ccccc34)n2Cc2ccco2)cc1	–	–	·	·	·	·	·	·	·	·	·
O=C(OC12CCCN(C1)/C(=C/c1cccc(Cl)c1)C2)C1CCCCC1 (stereo not drawn)	–	–	·	·	·	·	·	·	·	·	·
COc1ccc(C2=Nn3c([n+](C)c4ccccc43)SC2)cc1	–	73	–	–	–	81	86	–	40	–	65
CC(=O)c1c(C)[nH]c(C(=O)OCCCCN2C(=O)c3ccccc3C2=O)c1C	–	52.9	–	–	–	68.2	66.0	32.1	–	–	60.5
COC(=O)[C@]12C[C@H](CC(=O)NCCCN3CCCC3=O)C(=O)N(CCc3ccc(OC)c(OC)c3)C1=C[C@H](C(C)(C)C)O[C@@H]2C	–	–	·	·	·	·	·	·	·	·	·
O=C(NCCNc1ccnc2cc(Cl)ccc12)c1ccccc1F	–	55	–	–	–	67	50	–	–	–	–
CCC[N+]1(CC#CCC(c2ccccc2)c2ccccc2)CCCCC1	–	52.4	–	–	–	84.2	87.7	49.0	36.0	–	–
CNc1ccccc1/C(O)=C(\C#N)C(=O)NCc1cccc2ccccc12	–	–	·	·	·	·	·	·	·	·	·
CCN(CC)S(=O)(=O)c1cc(NC(=O)CNc2cccc(S(=O)(=O)N3CCOCC3)c2)ccc1C	–	56.5	–	–	–	95.4	45.8	36.2	–	–	53.6
Cc1csc2ncnc(NC3CCN(Cc4ccccc4)CC3)c12	–	59	–	–	–	69	75	–	44	–	59
c1ccc(CC2CCN(c3ncnc4sccc34)CC2)cc1	–	55	–	–	–	66	70	33	35	–	53
CCCCNc1nc2c(c(=O)n(C)c(=O)n2C)n1CCC	–	–	–	–	–	–	·	·	·	·	·
O=C(NCCN1CCC(Cc2ccccc2)CC1)C1CCCN(S(=O)(=O)c2ccc([N+](=O)[O-])cc2)C1 (stereo not drawn)	–	–	·	·	·	·	·	·	·	·	·
C=CCN=C(NC#N)SC	–	–	–	–	–	58.2	–	–	–	·	·
SMILES	NCOA2 inhibitor	COUP-TFII inh	NCOA1 inh	NCOA3 inh	LRH-1 inv ag	Gli-Sufu antag	Gli-Sufu confirm	Gli cytotox	Wnt3a cs	VP16 Luc counter	COUP-TFII conf
CC(C)(C)c1ccc(C(=O)NCCOc2ccccc2F)cc1	–	53	–	–	–	55	74	–	89	–	46
CCN(C[C@H]1[C@@H](c2ccc(C3=CCCC3)cc2)[C@H](CO)N1c1nc(C)c(C)s1)S(=O)(=O)c1ccccc1[N+](=O)[O-]	–	–	·	·	·	·	·	·	·	·	·
O=[N+]([O-])c1ccc(Cl)cc1C=NNc1ccccn1	–	–	–	–	–	–	·	·	·	·	·
C/C(=C\C(=O)c1ccc(Br)cc1)NNC(=O)c1ccccc1	–	–	–	–	–	–	–	–	–	·	·
COc1ccc(-c2c[n+]3c(n2-c2ccccc2)SCC3)cc1	–	56.8	–	–	–	75.7	79.7	25.1	42.1	–	–
Cc1ccc(-c2cc(-c3nnc(SCC(=O)Nc4ccc(OCc5ccccc5)cc4)n3N)[nH]n2)cc1	–	–	·	·	·	·	·	·	·	·	·
COc1ccc2[nH]c(=O)c(CN(Cc3ccco3)C(=O)c3ccccc3)cc2c1	–	–	–	–	–	95	–	–	–	·	·
COc1ccc(OC)c(S(=O)(=O)N/N=C\c2ccc3c(c2)OCO3)c1	–	–	–	–	–	–	·	·	·	·	·
CC(C)Cn1c(N)c(C(=O)CSc2ccccc2)c(=O)n(C)c1=O	–	–	–	–	–	–	·	·	·	·	·
Cc1nc2ccccc2c2oc(C(=O)N3CCN(C4CCCCC4)CC3)cc12	–	42.4	–	–	–	–	46.1	–	–	–	–
NC(=O)c1ccccc1OCC(=O)N1CCC(Cc2ccccc2)CC1	–	64.2	–	–	–	–	45.8	–	27.1	–	39.3
COc1ccc(NS(=O)(=O)c2cccc(C(=O)NC3CCN(Cc4ccccc4)CC3)c2)cc1	–	–	–	–	–	57	–	–	–	·	·
CSCCC(NS(=O)(=O)c1ccc(Br)cc1)C(=O)OCC(=O)NC1CC1 (stereo not drawn)	–	–	–	–	–	–	–	–	–	·	·
Cc1ccc(CSCCNC(=O)CSCc2ccc([N+](=O)[O-])cc2)cc1	–	–	–	–	–	–	–	–	–	·	·
Cc1ccc(C)c(NC(=O)CN(C)C(=O)CSCc2c(C)noc2C)c1	–	–	–	–	–	–	·	·	·	·	·
CC(C)(C)OC(=O)NCCCCCNC(=O)c1nc[nH]c1C(=O)NCCCCCNC(=O)OC(C)(C)C	–	55.0	–	–	–	55.4	–	–	–	–	–
Cc1sc2ncnc(NCC(c3ccccc3)N(C)C)c2c1C (stereo not drawn)	–	–	–	–	–	–	·	·	·	·	·
